Screening data from PubChem BioAssay.
In the library only some 8.9% were active in any assay of this set; here they are far more common.
12-hLO inh: inhibitors of human 12-lipoxygenase (ALOX12); P18054; purified 12-hLO, xylenol orange hydroperoxide absorbance; Potency, µM (highest dose often 57.1 µM), for inactives: at the highest dose activity change, negative = inhibition, most hits filed as inhibitors; 0.12% of 150,000 active; AID 1452; also: potency is read from the fitted curve at half-maximal effect; nearly all actives have a fitted effect of over 55% in size
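Xylenol orange chromogenic assay: hydroperoxide from 12hLO oxidises Fe(II), giving red-shifted Fe(III)-XO absorbance. Conditions: 150 nM enzyme, 40 uM arachidonic acid, 25 mM Hepes pH 7.0, 0.01% Triton X-100, 30 min, room temperature.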
NPSR antagonist: neuropeptide S receptor (human) antagonism, cAMP; AID 1461; CHO-NPSR cells, cAMP TR-FRET, antagonist mode; 1% of 220,000 active; Potency, µM (series often up to 38.3 µM), without a hit: top-dose activity change, negative = inhibition, most hits filed as inhibitors; also: potency is read from the fitted curve at half-maximal effect; nearly all actives have a fitted effect of over 50% in size
Target sequence (Q6W5P4 whole entry, looked up): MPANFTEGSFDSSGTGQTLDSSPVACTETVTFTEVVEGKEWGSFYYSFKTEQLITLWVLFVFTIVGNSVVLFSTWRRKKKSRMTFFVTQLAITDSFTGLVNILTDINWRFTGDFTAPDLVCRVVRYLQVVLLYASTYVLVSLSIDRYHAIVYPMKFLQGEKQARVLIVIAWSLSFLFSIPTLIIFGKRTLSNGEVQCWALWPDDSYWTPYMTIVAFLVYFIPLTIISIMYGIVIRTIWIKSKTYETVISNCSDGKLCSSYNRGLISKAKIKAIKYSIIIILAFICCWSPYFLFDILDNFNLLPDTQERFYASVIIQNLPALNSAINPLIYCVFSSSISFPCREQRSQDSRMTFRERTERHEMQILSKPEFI
HPGD block: blocks human HPGD enzyme activity | AID 894 | Potency, µM, inactives show top-dose activity change, negative = inhibition, most hits filed as inhibitors | purified HPGD, NADH fluorescence kinetic, PGE2 substrate | P15428 | 4.3% of 150,000 active; active = well fitted inhibition curve with a large enough effect, not every such curve was filed as active; inconclusive = small, poorly fitted or top-dose-only effect, or another doubt; inactive = no such curve, though single readings can be large or run the other way; also: potency is read from the fitted curve at half-maximal effect
Target sequence (P15428 whole entry, looked up): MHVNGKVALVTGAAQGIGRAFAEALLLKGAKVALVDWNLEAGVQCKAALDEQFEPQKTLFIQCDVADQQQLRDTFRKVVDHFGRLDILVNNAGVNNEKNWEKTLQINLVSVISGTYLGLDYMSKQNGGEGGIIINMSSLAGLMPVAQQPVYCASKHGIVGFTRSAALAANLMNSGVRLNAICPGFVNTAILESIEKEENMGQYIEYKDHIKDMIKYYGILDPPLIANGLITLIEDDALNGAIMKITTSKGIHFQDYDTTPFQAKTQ
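20 nM HPGD preincubated 15 min at room temperature with compound in 50 mM Tris-HCl pH 8, 0.01% Tween 20. Started with 1 mM NAD+ and 30 uM prostaglandin E2; NADH fluorescence (360/450 nm) read 5 times over 30-s intervals, last minus first.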
ALDH1A1 inh: ALDH1A1 (human) enzyme inhibition | Purified ALDH1A1, NADH fluorescence, propionaldehyde substrate | P00352 | AID 1030 | 7.3% of 220,000 active | Potency, µM (doses to about 75.3 µM), without a hit: top-dose activity, negative = inhibition, actives largely listed as inhibitors; active = well fitted inhibition curve with a large enough effect, not every such curve was filed as active; inconclusive = small, poorly fitted or top-dose-only effect, or another doubt; inactive = no such curve, though single readings can be large or run the other way;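 also: potency is read from the fitted curve at half-maximal effect; plate controls were no enzyme wells and a reference inhibitor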
IMPase cell inh: IMPase inhibition in cells; inhibition (IP1 accumulation), % at 46.1 µM; AID 901; CHO-M1 cells, IP1 accumulation, HTRF TR-FRET ratio; 120,000 tested, under 10 active; active = well fitted curve in the direction sought with a large enough effect in the signal ratio, not every such curve was filed as active; inconclusive = small, poorly fitted or top-dose-only effect, or a change in a side signal; inactive = no such curve, though single readings can be large or run the other way; the % refers to the signal ratio;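 also: cells stimulated with carbachol in lithium chloride buffer; plate controls were DMSO basal wells for no effect and reference inhibitor wells for full effect; higher means more IMPase inhibition seen as more IP1 and lower FRET ratio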
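CHO-M1 cells (CHO stably expressing M1 receptor), compound up to 46 uM final, stimulated with carbachol (50 uM as added) in buffer with 50mM LiCl, pH 7.4, 30 min at 37C. Cytosolic IP1 read by TR-FRET; AC50 from Hill fits.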
IMPase Li inh: cell-permeable IMPase inhibitors with lithium potentiation; Potency, µM (doses to about 59.4 µM), for the others: top-dose activity, negative = IMPase inhibition, hits mostly inhibitors; CHO-M1 cells, IP1 TR-FRET (IP-One), carbachol + lithium; 0.35% of 210,000 active;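 also: IP1 builds up when IMPase is blocked and the TR-FRET signal falls; potency is read from the fitted curve at half-maximal effect; plate controls were basal vehicle for no effect and high inhibitor control for full effect; nearly all actives have a fitted effect of over 50% in size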
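Readout is a homogeneous TR-FRET IP1 immunoassay (Ex 320, Em 665 and 620), where raised cytosolic IP1 lowers signal. Cells were CHO-M1 treated 30 min at 37C with test compounds plus a little lithium; AC50 values came from Hill-equation fitting.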
* hit, by the source's call; ? = inconclusive; / = no result given; [ ] = another dose, or the depositor's remark. Unless noted, calls follow the shape of the dose curve; as a rule, active = well fitted curve in the direction sought with a large enough effect; inconclusive = small, poorly fitted or top-dose-only effect, or another doubt; inactive = no such curve, though single readings can be large; an effect the other way counts as inactive or inconclusive. Unless noted, % is scaled to controls: 0 for no effect and ±100 for the full control effect.

SMILES	12-hLO inh	NPSR antagonist	HPGD block	ALDH1A1 inh	IMPase cell inh	IMPase Li inh
COC(=O)c1ccc(COc2ccccc2/C=C(\C#N)C(=O)Nc2ccc(C)cc2)cc1	-0.2%	-32.2%	-2.7%	6.9%	/	3.4%
COc1cccc(C2C(C#N)=C(N)SC(c3ccccc3)C2[N+](=O)[O-])c1 (centres undefined)	/	-26.0%	/	5.62µM*	/	21.3%
CCC1S/C(=N/C(=O)NC2CCCCC2)NC1=O (centres undefined)	-4.8%	-1.3%[46.1 µM]	-13.6%	-2.7%	-7.1	1.0%
CCC(=O)NC(=S)NNC(=O)COc1ccc(Br)cc1	/	-16.4%	/	23.8µM*	/	-9.0%
O=c1[nH]c2cc3c(cc2cc1C(c1nnnn1CC1CCCO1)N1CCCCCC1)OCO3 (centres undefined)	-3.2%	-26.5%[46.1 µM]	-28.4%	?	?	-9.2%
Cc1cc(=O)c2n(Cc3ccc(Cl)cc3)nc[n+]2[nH]1	3.7%	-3.8%[46.1 µM]	-7.9%	20µM*	-0.2	20.6%[38.3 µM]
O=c1[nH]c2c(s1)C(c1ccco1)C1C3CCC(C3)C1S2 (centres undefined)	-14.3%	-7.7%[46.1 µM]	-28.1%	12.6µM*	6.2	-5.5%[38.3 µM]
Cc1ccc2c(c1)c1c3n2CCN(C(=O)C2CC2)C3CCC1 (centres undefined)	-9.8%	-17.7%[46.1 µM]	-16.6%	?	2.1	3.3%[38.3 µM]
N#Cc1cc2c(nc1SCc1ccccc1)CCCC2=O	-2.9%	?	-21.2%	?	6.2	32.9%[38.3 µM]
O=C(c1ccc(F)cc1)C1CCN(C(=O)NC2CCCCC2)CC1	-9.7%	-12.3%[46.1 µM]	-8.4%	11.2µM*	7.3	13.1%[38.3 µM]
S=c1[nH]cc(-c2ccccc2)n1-c1ccccc1Cl	-8.5%	0.6%	17.8µM*	0.891µM*	/	0.3%
COC(=O)c1ccccc1NC(=O)CSc1nccn1C	0.4%	-5.1%[46.1 µM]	-10.9%	-10.2%	3.2	-4.6%[38.3 µM]
Cc1ccc(OCc2ccc(C(=O)Nc3ccc(C(N)=O)cc3)o2)c([N+](=O)[O-])c1	/	-5.8%	/	10.5%	/	9.7%
Cc1ccccc1-c1nc(NCc2cccnc2)c2ccccc2n1	-0.3%	/	-23.8%	22.4µM*	/	15.6%
O=S(=O)(Cc1ccccc1Cl)CC(O)COc1ccccc1Cl (centres undefined)	-10.4%	-19.8%[46.1 µM]	11.2µM*	-3.9%	-4.1	11.2%[38.3 µM]
CCOC(=O)c1ccc(NC(=O)C(C)NS(=O)(=O)c2ccc(OC)cc2)cc1 (centres undefined)	-7.8%	-21.7%[46.1 µM]	?	14.1µM*	-5.0	47.1%[38.3 µM]
COc1cccc(-n2c(SCC(=O)N3CCOCC3)nnc2-c2c[nH]c3ccccc23)c1	-3.0%	-14.0%[46.1 µM]	-2.5%	1.5%	0.6	-24.7%[38.3 µM]
O=C(C1CCCN(S(=O)(=O)c2ccc(F)cc2)C1)N(Cc1cccs1)C1CC1 (centres undefined)	-18.9%	-25.6%[46.1 µM]	-3.5%	17.8µM*	6.4	25.2%[38.3 µM]
CC1=C(C(=O)NCc2ccccc2)C(c2cccs2)NC(=S)N1 (centres undefined)	/	-3.8%	/	?	/	1.3%
Cc1cc(C)c(S(=O)(=O)Nc2cc(SCC(=O)O)c(O)c3ccccc23)cc1C	-8.3%	-19.1%	1.12µM*	?	/	0.8%
C/C(=N/N=C/c1ccc(N(C)C)cc1)c1ccccc1	6.4%	0.3%	-15.5%	25.1µM*	/	-12.9%
O=C(Nc1ccon1)c1csc2ccccc12	1.9%	10.0%[46.1 µM]	25.1µM*	?	-3.0	-8.1%[38.3 µM]
CN(C(=O)CSc1nc2ccccc2n1CCc1ccccc1)C1CCS(=O)(=O)C1 (centres undefined)	4.0%	-7.8%[46.1 µM]	-14.0%	22.4µM*	6.6	16.2%[38.3 µM]
CCOC(=O)N1CCN(C(=O)c2ccc3c(=O)n(-c4ccc(OC)cc4)c(=S)[nH]c3c2)CC1	0.5%	-5.2%[46.1 µM]	-4.0%	2.6%	-1.6	1.0%[38.3 µM]
CCn1c(=O)c2cc(C(=O)N(C)c3ccc(OC)cc3OC)sc2c2ccccc21	/	?	/	-4.3%	/	/
SMILES	12-hLO inh	NPSR antagonist	HPGD block	ALDH1A1 inh	IMPase cell inh	IMPase Li inh
C/C(=C\C(=O)c1ccc(F)cc1)Nc1ccc(N2CCOCC2)cc1	?	-16.3%[46.1 µM]	-17.3%	?	0.6	5.8%
Cc1ccccc1OCC(O)CN1CCCCC1 (centres undefined)	/	-10.3%	/	-0.2%	/	11.6%
O=C(COc1ccc(S(=O)(=O)N2CCCCC2)cc1)NCc1ccncc1	1.0%	-3.5%[46.1 µM]	-13.9%	22.4µM*	12.3	0.1%[38.3 µM]
COc1ccc(NC(=O)C2C3C=CC(C3)C2C(=O)NCc2ccco2)c(OC)c1 (centres undefined)	-0.7%	-15.2%[46.1 µM]	25.1µM*	?	6.0	15.0%
O=C(O)CSc1nnc(Cc2cccc3ccccc23)n1-c1cc(C(F)(F)F)cc(C(F)(F)F)c1	/	1.7%[7.67 µM]	/	/	/	/
N#CC1=C(N)NC(SCc2ccccc2)=C(C#N)C12CCCCC2	-21.0%	-15.4%[46.1 µM]	-27.4%	12.6µM*	5.8	-3.8%[38.3 µM]
CCNC(=O)CSc1nnc(-c2ccccc2)n1-c1ccc(OCC)cc1	-2.4%	-16.4%[46.1 µM]	-25.5%	-3.9%	1.6	-134.0%[38.3 µM]
O=C(CSc1nc2nc3c(cc2c(=O)n1-c1ccccc1)CCCC3)Nc1cccc2ccccc12	-5.7%	-16.9%	-10.5%	7.94µM*	-8.5	13.7%
Cn1nnc2cc(C(=O)NC3CC3)ccc21	-3.7%	-4.8%[46.1 µM]	?	4.5%	5.5	-11.9%[38.3 µM]
Cc1ccc(/C=N/Nc2ccnc3cc(Cl)ccc23)c(C)c1	2.6%	?	-28.7%	3.3%	-7.9	10.8%
COc1ccccc1NC(=O)CN1CCC(c2nc3ccc(C)cc3[nH]2)CC1	/	32.3%	/	2.7%	/	12.3%
CCOc1ccc2c(O)csc2c1	-8.2%	2.8%[46.1 µM]	-15.7%	25.1µM*	7.2	-0.3%[38.3 µM]
CCOc1cc(N(CC)CC)ccc1/C=C(/C#N)c1nc2ccccc2[nH]1	-6.0%	?	-9.6%	-12.1%	2.8	5.2%[38.3 µM]
